SSB-PriA inh: inhibitors of Klebsiella pneumoniae PriA binding to SSB C-terminal tail, primary screen, biochemical, AlphaScreen | AlphaScreen SSBct-PriA binding, biotinylated peptide | PriA–SSB C-terminal tail interaction (Klebsiella pneumoniae) | AID 1272365, 2023 | inhibition, % at 33 µM | actives 0.6% (n = 430,000); in the data active = inhibition mostly above about 37%, no sharp cut-off; inactive = mostly below about 20%;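 also: plate controls were negative control peptide for no effect and reference peptide for full effect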
Rv3671c protease: Rv3671c serine protease inhibitors, primary screen, biochemical, fluorescence polarization, M. tuberculosis H37Rv. P9WHR9. inhibition, % at 5.96 µM. actives 0.048% (n = 320,000); in the data active = inhibition above about 38%;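 also: extracellular domain of Rv3671c used as enzyme; 0% = enzyme with DMSO and 100% = no enzyme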
PrPC surface inh: inhibitors of human cell surface prion protein PrPC, primary screen, cell-based, TR-FRET; Major prion protein (Homo sapiens), P04156; TR-FRET read-out; inhibition, % at 13.8 µM; actives 0.43% (n = 370,000); in the data active = inhibition above about 24%; also: 0% = median of the test wells and 100% = reference compound wells
Mtb UGM inh: M. tuberculosis UGM enzyme inhibitors, primary screen, biochemical, fluorescence polarization, single point; purified UGM, fluorescence polarization probe displacement; inhibition, % at 10 µM; actives 0.06% (n = 320,000); AID 504406, 2011; in the data active = inhibition above about 10%, passing the limit was not always enough
FadD28 binding: inhibitors of FadD28 bisubstrate probe binding, primary screen, biochemical, fluorescence polarization, single point; Mycobacterium tuberculosis FadD28 fatty-acid-AMP ligase; inhibition, % at 12.5 µM; actives 0.22% (n = 360,000); in the data active = inhibition above about 8.5%, passing the limit was not always enough
PrP 5UTR inh: inhibition of PrP 5' UTR reporter expression | actives 0.35% (n = 340,000) | AID 488862, 2010 | inhibition, % (test concentration not listed) | cell-based PrP 5' UTR mRNA reporter, plate reader; in the data active = inhibition above about 52%; also: 0 = median of the neutral control wells
PrPC TRFRET cf: confirmation of inhibitors of cell surface human prion protein, confirmation, cell-based, TR-FRET. shares compounds with PrPC surface inh. cell surface PrPC level. inhibition, % at 13.8 µM. actives 65% (n = 1,500); in the data active = inhibition above about 25%
LD9 tox: cytotoxicity in LD9 cells, cytotoxicity control for cell surface PrPc inhibitor project, cell-based, luminescence, high throughput. shares compounds with PrPC surface inh. luminescence viability. inhibition, % at 13.8 µM. actives 29% (n = 1,500). AID 743201, 2013; in the data active = inhibition above about 9.5%
Numbers without * were called inactive; . = no result shown. Shown are actives, neighbours in structure and some others; about 1.2% of the full set was active somewhere.

SMILES | SSB-PriA inh | Rv3671c protease | PrPC surface inh | Mtb UGM inh | FadD28 binding | PrP 5UTR inh | PrPC TRFRET cf | LD9 tox
COc1cc(/C=C/c2ccc3cccc(O)c3n2)cc(Br)c1OC | -10.4 | -1.3 | -11.1 | 2.7 | -0.4 | -24.2 | . | .
Cc1ccc(NS(=O)(=O)c2ccc(Cl)c(C(=O)Nc3ccccc3-c3nc4ccccc4[nH]3)c2)cc1C | 6.3 | -203.4 | 25.6* | 0.6 | -1.8 | -2.0 | 16.5 | -2.9
COc1ccc(Cn2cccc(NC(=O)Nc3cccc(OC)c3)c2=O)cc1 | 20.9 | -14.0 | 25.2* | -1.8 | -1.7 | 12.1 | 29.4* | -6.6
CCc1ccc(NC(=O)C(C)Sc2nc(-c3ccco3)c(C#N)c(=O)[nH]2)cc1 (centres undefined) | -2.4 | -7.2 | 27.9* | 4.7 | -0.3 | -1.5 | 16.4 | -9.0
Cc1n[nH]c(=S)c2nn(-c3ccccc3F)c(C)c12 | -10.7 | . | 45.8* | . | -2.3 | 2.7 | 67.8* | 3.0
N#CC(C#N)=NNc1ccc(-n2ccc(C(F)(F)F)n2)cc1 | 33.6 | -12.9 | 31.7* | 1.8 | -2.7 | -9.4 | 43.0* | 38.5*
O=C(NCc1cn(-c2ccccc2)nc1-c1ccc(F)cc1)c1ccc([N+](=O)[O-])cc1 | 6.0 | . | . | . | . | . | . | .
CC(C)Oc1ccc(CNC(=O)c2ccc3c(c2)N(C)CCS3)cc1 | 7.5 | 5.5 | 25.4* | -0.9 | 1.9 | -21.1 | 44.1* | -4.3
CSc1ccc(CNC(=O)CSc2cc(Oc3cc(C)cc(C)c3)ncn2)cc1 | -6.0 | . | . | . | . | . | . | .
Cc1csc(NC(=O)CSc2nc(C(C)C)nc3c2c(=O)n(C)c(=O)n3C)n1 | -12.0 | -0.7 | 26.7* | 0.3 | 1.7 | -7.8 | 19.6 | 8.2
CCOC(=O)/C=C/S(=O)(=O)c1ccc(NC(C)=O)cc1 | -13.2 | -0.4 | 88.7* | -1.9 | -1.0 | -20.9 | -9.5 | 98.1*
O=C(NCc1ccccc1Cl)C(=O)NCC(c1cccs1)N1CCc2ccccc2C1 (centres undefined) | -21.0 | . | . | . | . | . | . | .
C=C1C(=O)[C@]23C[C@H]1CC[C@H]2[C@]1(C)CCC[C@@](C)(C(=O)OC)[C@H]1C[C@@H]3O | . | . | 60.4* | . | . | . | 71.2* | 96.0*
O=C(NCc1ccc2c(c1)OCO2)C(=O)NCC(c1ccsc1)N1CCc2ccccc2C1 (centres undefined) | 6.0 | . | . | . | . | . | . | .
O=S(=O)(/C(=C/c1ccc(C(F)(F)F)cc1)c1nc2ccccc2[nH]1)c1ccccc1 | -6.3 | -76.0 | 37.7* | 1.2 | -1.3 | -70.8 | 78.5* | 97.1*
CO[C@H]([C@H](C)/C=C/N(C)C=O)[C@@H](C)C(O)CC[C@H](C)[C@H](O)[C@H](C)[C@H]1OC(=O)/C=C/C(C)=C/C[C@H](O)C[C@@H]2C=CC[C@@H](C[C@H](OC)[C@@]3(CO3)[C@@H](OC)C[C@@H](OC)[C@@H]1C)O2 (some centres undefined) | . | . | 26.5* | . | . | . | 24.0 | 24.5*
CC1CCc2sc(C(=O)Nc3ccc(C(N)=O)cc3)cc2C1 (centres undefined) | -0.8 | -23.5 | 69.9* | 0.1 | -4.2 | -64.1 | 44.2* | 0.2
CCOC(=O)c1sc(NC(=O)Nc2ccccc2)cc1C | 0.7 | 2.5 | 35.2* | 2.4 | -1.5 | -69.9 | 25.4* | 21.8*
COc1ccccc1/C=C1\SC(=O)N(CC(=O)Nc2ccc(O)c(C(=O)O)c2)C1=O | -7.0 | . | . | . | . | . | . | .
CCN(CC)CCN(C(=O)c1cccc(N2C(=O)CCC2=O)c1)c1nc2c(F)cc(F)cc2s1 | -9.0 | . | . | . | . | . | . | .
CC(O)C1C=C/C=C\C(=O)OC2CC3OC4C5OC5(C)CCC4(COC(=O)C4OC4(C)C(O)CO1)C2(C)C31CO1 (centres undefined) | -21.0 | . | . | . | . | . | . | .
O=S(=O)(NCCOc1ccc2c(c1)OCO2)c1ccccc1F | 13.0 | . | . | . | . | . | . | .
Cc1ccc(-n2nnnc2CNC(=O)C(=O)c2c(C)[nH]c3ccccc23)cc1C | 8.0 | . | . | . | . | . | . | .
Cc1sc(NC(=S)NC(=O)c2ccco2)c(C(N)=O)c1C | -1.0 | -6.5 | 3.1 | 0.3 | -0.7 | -34.2 | . | .
O=C(CCSc1ccccc1)NCCn1nc(C(F)(F)F)cc1C1CC1 | -8.0 | . | . | . | . | . | . | .
SMILES | SSB-PriA inh | Rv3671c protease | PrPC surface inh | Mtb UGM inh | FadD28 binding | PrP 5UTR inh | PrPC TRFRET cf | LD9 tox
Cc1n[nH]c(=S)c2nn(-c3cccc(Cl)c3)c(C)c12 | . | . | 36.1* | . | . | . | 67.2* | -4.0
C=C1C(=O)C23C(O)C1CCC2C12CCCC(C)(COC(C)=O)C1C(O)C3(O)OC2 (centres undefined) | -8.5 | . | 75.2* | . | -1.2 | -29.9 | 77.4* | 93.2*
N#Cc1c(-c2ccco2)nc(SCC(=O)Nc2cccc(Cl)c2)[nH]c1=O | -10.9 | -34.1 | 77.7* | -1.1 | -3.9 | -17.5 | 112.9* | -4.0
CC(C)(O)CC[C@@H](O)C(C)(O)[C@H]1CC[C@@]2(O)C3=CC(=O)[C@@H]4C[C@@H](O)[C@@H](O)C[C@]4(C)[C@H]3CC[C@]12C (some centres undefined) | -3.0 | . | . | . | . | . | . | .
O=C(CCCC(=O)c1ccccc1)NCc1ccnc(-c2cccs2)c1 | -10.0 | . | . | . | . | . | . | .
NC(N)=NS(=O)(=O)c1ccc(NC(=S)NC(=O)c2sc3ccccc3c2Cl)cc1 | 0.8 | -83.0 | 36.4* | 3.5 | -4.4 | -14.5 | 77.1* | -6.5
COc1cccc(CSc2nc(CC(=O)Nc3ccc(F)c(Cl)c3)cc(=O)[nH]2)c1 | -2.0 | . | . | . | . | . | . | .
Cc1ccc(-n2nc3c(=S)[nH]nc(C)c3c2C)cc1 | -11.7 | 9.7 | 110.5* | -1.0 | -0.5 | -11.0 | 122.4* | -0.3
Cc1ccc(Cc2c(-c3ccco3)nc3c(C)cc(Br)cn23)cc1 | . | . | 36.7* | . | -1.0 | . | 55.5* | -1.7
O=C(Nc1ccccc1)Nc1ccc(-n2ccc(C(F)(F)F)n2)cc1 | -10.5 | -4.7 | 26.3* | -0.4 | -0.4 | -70.0 | 22.0 | 9.9*
O=C(CSc1nc2ccccc2c(=O)n1-c1ccccc1)N1CCc2ccccc2C1 | -9.0 | -11.9 | -6.3 | . | -3.9 | -10.7 | . | .
O=C(C1CCCN(c2ccc(-c3ccco3)nn2)C1)N1CCN(c2ccccc2)CC1 (centres undefined) | -2.0 | . | . | . | . | . | . | .
CC(=O)c1cnc(Nc2cccc(Cl)c2Cl)s1 | -8.1 | 4.0 | 26.3* | -1.5 | -4.1 | -46.0 | 18.3 | -6.6
CCN(c1cccc(C(F)(F)F)c1)S(=O)(=O)c1ccc2c(c1)CCN2C(C)=O | -20.2 | 0.9 | 79.8* | 0.4 | 1.4 | -1.7 | 17.9 | -4.1
O=C(NCc1nn(C2CCCC2)c2c1CCCC2)[C@@H]1COc2ccccc2O1 | 4.0 | . | . | . | . | . | . | .
Nc1nc(SCc2ccccc2Cl)[nH]c(=O)c1NC(=O)c1ccccc1 | -11.0 | . | . | . | . | . | . | .
CCCC(=O)Nc1ccc(C(=O)NNC(=S)NC(=O)c2ccc(Br)o2)cc1 | -6.5 | -4.0 | 32.4* | 2.7 | 2.5 | -0.9 | 0.4 | -3.5
Cn1c(C(F)(F)F)nn(CCNC(=O)c2ccsc2)c1=O | -7.0 | . | . | . | . | . | . | .
COc1cc(Nc2ccc(S(=O)(=O)N3CCN(C)CC3)cc2[N+](=O)[O-])cc(OC)c1 | 32.1 | 7.4 | -36.9 | 3.1 | 0.0 | -19.0 | . | .
COC(=O)Cc1c(C)c2ccc(OCC(=O)N3CCCC3)c(C)c2oc1=O | -7.6 | 2.5 | 27.6* | -1.1 | 0.3 | -3.2 | 27.6* | -5.1

Source: PubChem BioAssay (several laboratories)
